Assay results taken from PubChem BioAssay (EPA / NIEHS).
Several values for one entry are separate records, joined by “and”; a condition that tells them apart may be missing. Equal entries are not always repeated. Some structures have more than one record in an assay (separate samples or runs), and their calls can disagree. Activity calls are given as the source filed them. Rule for the calls: active = hit-call score of the fitted dose curve at least 0.9, where 1 is the maximum; inactive = score below 0.9.

Each compound was assayed on Urokinase-type plasminogen activator receptor (uPAR), PLAUR (gene 5329) (assay: BSK_BE3C_uPAR: BioMAP Diversity Plus: BE3C Assay for Urokinase-type plasminogen activator receptor (uPAR) Biomarker Activity (AID 2283039;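 for outcome: uPAR protein level measured by ELISA on the cells; cells exposed to compound for one day before measurement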)). Conditions: primary human bronchial epithelial cells; actives raise or lower the signal.
Summary of the method: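 Chemically treated human bronchial epithelial cells (lung primary) are assayed for uPAR by ELISA after 24 h, with data fitted in both directions using DMSO as negative control.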

SMILES	AC50	outcome
CCCCCCCCCCCCN1CCCC1=O	32.4 µM (active)	–
CCCOC(=O)c1ccc(O)cc1	–	inactive
CC(=O)NC1(c2cccc(F)c2)CCN(CC[C@@]2(c3ccc(Cl)c(Cl)c3)CN(c3ccccc3)C(=O)CO2)CC1	16.6 µM (active)	–
CCc1nn(C2CCCCC2)c2cc(C3(C#N)CCC(C(=O)O)CC3)ccc12 (stereo unspecified)	5.01 µM (active)	–
ClC1=C(Cl)C(Cl)(Cl)C(Cl)=C1Cl	8.37 µM (active)	–
C[C@@H]1C[C@H]2[C@@H]3CCC4=CC(=O)C=C[C@]4(C)[C@@]3(F)[C@@H](O)C[C@]2(C)[C@@]1(O)C(=O)COP(=O)(O)O	–	inactive
CCCCCCCCC(=O)O	–	inactive
NC(=O)N1C(=O)C(C(=O)c2cc(Cl)cs2)c2cc(F)c(Cl)cc21 (stereo unspecified)	6.27 µM (active)	–
CC(C)(C)CC(C)(C)c1ccc(O)c(-n2nc3ccccc3n2)c1	–	inactive
c1ccc2c(c1)ccc1ccccc12	–	inactive
CN1CCC[C@H]1c1cccnc1	–	inactive
CCOC(=O)CC(O)(CC(=O)OCC)C(=O)OCC	–	inactive
O=c1c(-c2ccc(O)cc2)coc2cc(O)ccc12	–	inactive
CCCCCCCCCCCCCC[N+](C)(C)C	4.06 µM (active)	–
CCCCCCCCOC(=O)CCCCCCCCC(=O)OCCCCCCCC	–	inactive
OC1CCCCC1	–	inactive

SMILES	AC50	outcome
CCc1ccc(CCOc2ccc(CC3SC(=O)NC3=O)cc2)nc1 (stereo unspecified)	–	inactive
COCC(C)OCC(C)O (stereo unspecified)	–	inactive
N#C[C@@H]1CC(F)(F)CN1C(=O)CNC1CC2CCC(C1)N2c1ncccn1 (stereo partly specified)	–	inactive
CCCCCCCCCCCCCCCS(=O)(=O)Oc1ccccc1	–	inactive
CCN(CC)CCNc1ccc(CNC=O)c2sc3ccc(OC)cc3c(=O)c12	12.9 µM (active)	–
CCCOc1sc(C(=O)N2CCC(c3cc(CN)ccc3F)CC2)c(C)c1Br	7.36 µM (active)	–
OCCC(F)(F)C(F)(F)C(F)(F)C(F)(F)C(F)(F)C(F)(F)C(F)(F)C(F)(F)F	20.9 µM (active) and 22.9 µM (active)	inactive
c1ccc2cc3c(ccc4ccccc43)cc2c1	–	inactive
CC(O)CO (stereo unspecified)	–	inactive
C=C(C)C(=O)OCCC(F)(F)C(F)(F)C(F)(F)C(F)(F)C(F)(F)C(F)(F)F	–	inactive
NC(=O)N(O)[C@@H]1C=C[C@H](Oc2cccc(Oc3ccc(F)cc3)c2)C1	–	inactive
CC[C@H](C)[C@@H](C(=O)O)n1sc2ccccc2c1=O	–	inactive
Cc1oc(-c2ccccc2)nc1CCOc1ccc(C[C@H](Nc2ccccc2C(=O)c2ccccc2)C(=O)O)cc1	3.63 µM (active)	–
CC#C[C@]1(O)CC[C@H]2[C@@H]3CCC4=CC(=O)CCC4=C3[C@@H](c3ccc(N(C)C)cc3)C[C@@]21C	33.7 µM (active)	–
COCC(C)O (stereo unspecified)	–	inactive
COC(=O)CCCCC(=O)OC	–	inactive

The compounds below were run on Interleukin-6 (IL6), IL6 (gene 3569) (assay: BSK_CASM3C_IL6: BioMAP Diversity Plus: CASM3C Assay for Interleukin-6 (IL6) Biomarker Activity for (AID 2283040)). Conditions: primary human coronary artery smooth muscle cells; actives raise or lower the signal.

SMILES	outcome	AC50
CCCCCCCCCCCCN1CCCC1=O	inactive	–
CCCOC(=O)c1ccc(O)cc1	inactive	–
CC(=O)NC1(c2cccc(F)c2)CCN(CC[C@@]2(c3ccc(Cl)c(Cl)c3)CN(c3ccccc3)C(=O)CO2)CC1	–	8.45 µM (active)
CCc1nn(C2CCCCC2)c2cc(C3(C#N)CCC(C(=O)O)CC3)ccc12 (stereo unspecified)	–	11.1 µM (active)
ClC1=C(Cl)C(Cl)(Cl)C(Cl)=C1Cl	–	5.48 µM (active)
C[C@@H]1C[C@H]2[C@@H]3CCC4=CC(=O)C=C[C@]4(C)[C@@]3(F)[C@@H](O)C[C@]2(C)[C@@]1(O)C(=O)COP(=O)(O)O	–	158 nM (active) and 1.34 µM (active) and 690 nM (active)
CCCCCCCCC(=O)O	inactive	–
NC(=O)N1C(=O)C(C(=O)c2cc(Cl)cs2)c2cc(F)c(Cl)cc21 (stereo unspecified)	inactive	–
CC(C)(C)CC(C)(C)c1ccc(O)c(-n2nc3ccccc3n2)c1	inactive	–
c1ccc2c(c1)ccc1ccccc12	inactive	–
CN1CCC[C@H]1c1cccnc1	inactive	–
CCOC(=O)CC(O)(CC(=O)OCC)C(=O)OCC	inactive	–
O=c1c(-c2ccc(O)cc2)coc2cc(O)ccc12	inactive	–
CCCCCCCCCCCCCC[N+](C)(C)C	–	9.39 µM (active)
CCCCCCCCOC(=O)CCCCCCCCC(=O)OCCCCCCCC	inactive	–
OC1CCCCC1	inactive	–

SMILES	outcome	AC50
CCc1ccc(CCOc2ccc(CC3SC(=O)NC3=O)cc2)nc1 (stereo unspecified)	inactive	–
COCC(C)OCC(C)O (stereo unspecified)	inactive	–
N#C[C@@H]1CC(F)(F)CN1C(=O)CNC1CC2CCC(C1)N2c1ncccn1 (stereo partly specified)	inactive	–
CCCCCCCCCCCCCCCS(=O)(=O)Oc1ccccc1	inactive	–
CCN(CC)CCNc1ccc(CNC=O)c2sc3ccc(OC)cc3c(=O)c12	–	20 µM (active)
CCCOc1sc(C(=O)N2CCC(c3cc(CN)ccc3F)CC2)c(C)c1Br	–	27.4 µM (active)
OCCC(F)(F)C(F)(F)C(F)(F)C(F)(F)C(F)(F)C(F)(F)C(F)(F)C(F)(F)F	inactive	–
c1ccc2cc3c(ccc4ccccc43)cc2c1	inactive	–
CC(O)CO (stereo unspecified)	inactive	–
C=C(C)C(=O)OCCC(F)(F)C(F)(F)C(F)(F)C(F)(F)C(F)(F)C(F)(F)F	inactive	20 µM (active)
NC(=O)N(O)[C@@H]1C=C[C@H](Oc2cccc(Oc3ccc(F)cc3)c2)C1	inactive	–
CC[C@H](C)[C@@H](C(=O)O)n1sc2ccccc2c1=O	inactive	–
Cc1oc(-c2ccccc2)nc1CCOc1ccc(C[C@H](Nc2ccccc2C(=O)c2ccccc2)C(=O)O)cc1	–	29.9 µM (active)
CC#C[C@]1(O)CC[C@H]2[C@@H]3CCC4=CC(=O)CCC4=C3[C@@H](c3ccc(N(C)C)cc3)C[C@@]21C	inactive	–
COCC(C)O (stereo unspecified)	inactive	–
COC(=O)CCCCC(=O)OC	inactive	–
